For assay [1], the target named is Cellular tumor antigen p53 (Homo sapiens) (UniProt P04637). Description: TOX21_p53_BLA_p5_ratio: Tox21 HCT-116 p53 Agonism Beta-lactamase Assay, Ratio, Phase 5 (AID 2283599). In a few lines:
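HCT-116 cells carrying a p53-inducible beta-lactamase reporter were seeded at 4000 cells/well and dosed after 5 h with compound in DMSO (217-fold dilution). After 16 h at 37C, CCF4-AM substrate was added for 2 h, and the 460/530 nm emission ratio was scored as gain-of-signal versus DMSO.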

A short description of assay [2]: TOX21_p53_BLA_p5_viability: Viability Assessment in the Tox21 HCT-116 p53 Agonism Beta-lactamase Assay, Phase 5 (AID 2283600). In a few lines: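 Decreased CellTiter-Glo luminescence denotes lost viability. Exposure: 16 h at 37C, 5% CO2, with compounds from DMSO stocks diluted 217-fold in wells of 4000 cells.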
Assay [3] has as its target Cellular tumor antigen p53 (Homo sapiens) (UniProt P04637). Description: TOX21_p53_BLA_p4_ratio: Tox21 HCT-116 p53 Agonism Beta-lactamase Assay, Ratio, Phase 4 (AID 2283601). In a few lines: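 HCT116 cells carrying an inducible beta-lactamase reporter were plated at 4000 cells/well, rested 5 h, then exposed to compounds in DMSO (217-fold dilution) for 16 h at 37C. CCF4-AM substrate was loaded 2 h at room temperature; 460/530 nm emission ratio scored gain-of-signal versus DMSO.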

Where “and” joins values, the source holds several entries; their conditions need not be identical. Equal entries are not always repeated. Results filed as inconclusive are left out. Some structures have more than one record in an assay (separate samples or runs), and their calls can disagree. Calls of active or inactive are those of the source. How the source made its calls: active means hit-call score of the fitted dose curve at least 0.9, where 1 is the maximum; inconclusive means response in the unintended direction; inactive means score below 0.9.

Sequence of Cellular tumor antigen p53 (Homo sapiens) (P04637 whole entry, looked up): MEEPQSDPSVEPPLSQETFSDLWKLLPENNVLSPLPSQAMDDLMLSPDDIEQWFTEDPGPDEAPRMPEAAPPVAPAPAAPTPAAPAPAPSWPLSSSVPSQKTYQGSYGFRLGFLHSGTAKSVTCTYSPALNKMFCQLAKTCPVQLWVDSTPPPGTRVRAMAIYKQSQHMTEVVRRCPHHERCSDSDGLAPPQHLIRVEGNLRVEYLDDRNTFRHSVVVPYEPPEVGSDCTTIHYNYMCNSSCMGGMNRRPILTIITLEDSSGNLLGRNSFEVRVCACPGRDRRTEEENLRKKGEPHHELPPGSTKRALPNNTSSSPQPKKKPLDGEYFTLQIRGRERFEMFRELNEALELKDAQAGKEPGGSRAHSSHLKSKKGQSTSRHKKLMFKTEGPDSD

Regarding `c1cc[c]([Hg][c]2ccccc2)cc1`, the result in assay [1] was inactive.
As for `CCCCCCCCCCCCCCCC[n+]1ccccc1`, the AC50 (as a rule, the concentration giving half of the maximal activity seen) in assay [1] was 71.7 µM (active) [middle of 4 runs]; in assay [2] it was 62.7 µM (active) and 84.3 µM (active) and 80.2 µM (active); in assay [3], 67.7 µM (active) [middle of 4 runs]. Further, the outcome in assay [2] was inactive.
Regarding `CCCCCCCCSC(=O)Oc1cc(Cl)nnc1-c1ccccc1`, the outcome in assay [1] and in assay [2] was inactive.
`OCC(O)CCl` (stereo not drawn): the result in assay [1], in assay [2] and in assay [3] was inactive.
Consider `Cc1cc(=O)[nH]o1`, for which the result in assay [1] and in assay [2] was inactive.
`ClCCBr`: the outcome in assay [1], in assay [2] and in assay [3] was inactive.
Take `COc1cc2c(cc1OC)[C@@]13CCN4CC5=CCO[C@H]6CC(=O)N2[C@H]1[C@H]6[C@H]5C[C@H]43`: the outcome in assay [1], in assay [2] and in assay [3] was inactive.
With `c1ccc(N=NNc2ccccc2)cc1`, the outcome in assay [1], in assay [2] and in assay [3] was inactive.
Turning to `CCC(=O)c1ccccc1`, the result in assay [1] and in assay [2] was inactive.
As to `CCCCCCCCCl`, the result in assay [1], in assay [2] and in assay [3] was inactive.
As to `ClCc1ccccn1`, the outcome in assay [1], in assay [2] and in assay [3] was inactive.
With `C[C@H]1CCCC(=O)CCC/C=C/c2cc(O)cc(O)c2C(=O)O1`, the half-maximal activity concentration (AC50) was 11.7 µM (active) in assay [1]; 8.07 µM (active) and 12.3 µM (active) in assay [3]. The outcome in assay [1] and in assay [2] was inactive.
For the compound `COC(=O)c1sccc1S(=O)(=O)NC(=O)Nc1nc(C)nc(OC)n1`, the result in assay [1], in assay [2] and in assay [3] was inactive.
`CCOC(=O)/C=C(C)/C=C/C[C@@H](C)CCCC(C)C`: the result in assay [1], in assay [2] and in assay [3] was inactive.
Turning to `C[C@H]1O[C@@H](O[C@H]2[C@@H](O)C[C@H](O[C@H]3[C@@H](O)C[C@H](O[C@H]4CC[C@@]5(C)[C@H](CC[C@@H]6[C@@H]5CC[C@]5(C)[C@@H](C7=CC(=O)OC7)CC[C@]65O)C4)O[C@@H]3C)O[C@@H]2C)C[C@H](O)[C@@H]1O`, the outcome in assay [1], in assay [2] and in assay [3] was inactive. The AC50 in assay [2] is 28 nM (active).
In the case of `O=S(=O)(c1ccc(Cl)cc1)c1ccc(Cl)cc1`, the result in assay [1], in assay [2] and in assay [3] was inactive.
As to `CC(C#N)CCC#N` (stereo not drawn), the outcome in assay [1], in assay [2] and in assay [3] was inactive.
Turning to `O=C1C(Cl)=C(Cl)C(=O)c2ccccc21`, the AC50 in assay [1] was 63.4 µM (active) and 19.6 µM (active); in assay [2] it was 57700 nM (active); in assay [3] it was 17.1 µM (active). Moreover, the outcome in assay [2] and in assay [3] was inactive.
As to `COP(=S)(OC)Oc1ccc(S(=O)(=O)N(C)C)cc1`, the result in assay [1], in assay [2] and in assay [3] was inactive.
Take `CNC`: the result in assay [1], in assay [2] and in assay [3] was inactive.
Turning to `CCNc1nc(NC(C)(C)C)nc(SC)n1`, the outcome in assay [1], in assay [2] and in assay [3] was inactive.
For the compound `ClCc1cccnc1`, the outcome in assay [1] and in assay [2] was inactive.
With `CC(C)OC(=S)S`, the outcome in assay [1] and in assay [2] was inactive.
In the case of `Nc1ccc(-c2ccc(N)c(Cl)c2)cc1Cl`, the half-maximal activity concentration (AC50) is 16.3 µM (active) and 43.3 µM (active) in assay [1]; 33.6 µM (active) in assay [3]. The result in assay [1], in assay [2] and in assay [3] was inactive.
On to `CC(C)(c1ccc(OCC2CO2)cc1)c1ccc(OCC2CO2)cc1` (stereo not drawn), for which the half-maximal activity concentration (AC50) in assay [1] was 87.1 µM (active); in assay [3] it was 79.4 µM (active). In addition, the result in assay [1], in assay [2] and in assay [3] was inactive.
In the case of `C=C(C)C#N`, the outcome in assay [1], in assay [2] and in assay [3] was inactive.
Consider `N#CN=C(N)N`, for which the outcome in assay [1], in assay [2] and in assay [3] was inactive.

Values taken from PubChem BioAssay (EPA / NIEHS).
